One experiment has as its target Albumin (Bos taurus) (UniProt P02769). In words: bovine serum albumin binders on microarray, profiling panel, artefact control for SMM control protein annotation, biochemical, small-molecule microarray, Alexa647 label, 635/667 nm fluorescence (AID 1118).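 Note: score merges 667 nm emission intensity and signal-to-noise per printed compound spot.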 Particulars: BSA-A647 binding, fluorescence 635 nm, higher = more signal.
The nature of experiment [1]: small-molecule microarray binders of probe aXIP, primary screen, biochemical, NeuroSMM set, 635/667 nm fluorescence (AID 1119).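 Note: probe is the protein aXip251-270 applied at 1 µg/mL to compound-printed slides; binding of probe to printed compounds measured as 667 nm fluorescence plus signal to noise.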 Particulars: higher = more signal, called active from +8 up or from −8 down.
Experiment [2] in a line: small-molecule binders of probe aNOTCH3, primary screen, biochemical, small-molecule microarray, 635/667 nm fluorescence (AID 1120).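 Note: probe is a biotin-tagged antibody raised against NOTCH3 rather than NOTCH3 protein; score merges spot fluorescence near 667 nm with spot signal to noise.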 Particulars: higher = more signal.
The nature of experiment [3]: small-molecule binders of probe aNOTCH2, primary screen, biochemical, small-molecule microarray, 635/667 nm fluorescence (AID 1121).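 Note: score merges feature fluorescence read at 667 nm with its signal to noise.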 Particulars: higher = more signal.
The target in experiment [4] is Carbonic anhydrase 2 (Homo sapiens) (UniProt P00918). In words: CAII small-molecule binders, profiling panel, biochemical, small-molecule microarray, Alexa647-labelled CAII (AID 1122). To be noted: CAII-A647 binding fluorescence, higher = more signal.
A short description of experiment [5]: COS7 lysate on small-molecule microarray, probe aHis, 635 nm (AID 1123).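 Note: z-score combines 667nm fluorescence intensity with signal-to-noise per printed compound spot.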 To be noted: COS7 cell lysate, fluorescence, higher = more signal.
Experiment [6] can be described thus: compound binding in COS7 lysate, probe aLAP1, primary screen, cell lysate, small-molecule microarray (AID 1124).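 Note: lysate comes from COS7 cells expressing LAP1 and is applied at 0.3 µg/mL; score merges spot fluorescence near 667 nm with signal-to-noise over triplicate slides.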 To be noted: probe aLAP1, fluorescence, higher = more signal.
Another experiment deals with Sam68 (KHDRBS1). In words: Sam68 small-molecule binders, primary screen, biochemical, small-molecule microarray, 635 nm fluorescence (AID 1125).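 Note: score merges 667 nm channel intensity with signal to noise over triplicate slides.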 Particulars: small-molecule microarray binding, higher = more signal.
For experiment [7], the system named is Chordin-like protein 2 (CHRDL2). In words: CHRDL2 small-molecule binders, primary screen, biochemical, small-molecule microarray, 635 nm fluorescence (AID 1126).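 Note: printed compound slides probed with Chrdl2 protein at 4 µg/mL for 1 h at 4 C; score merges 667 nm emission intensity with signal to noise over three replicate slides.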 Particulars: small-molecule microarray binding, fluorescence 635 nm; higher = more signal.
Experiment [8] addresses Concanavalin-A (Canavalia ensiformis) (UniProt P02866). The experiment can be described thus: ConA small-molecule binders, primary screen, artefact control for SMM control protein annotation, biochemical, small-molecule microarray, Alexa647 label, 635 nm (AID 1127).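 Note: z combines 667 nm emission intensity with signal-to-noise across three replicate slides.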 Particulars: ConA-A647 binding fluorescence, higher = more signal.
The nature of experiment [9]: anti-His antibody binders, primary screen, artefact control for SMM control protein annotation, biochemical, small-molecule microarray, 635 nm fluorescence (AID 1128).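 Note: score merges feature fluorescence with signal-to-noise for each printed compound spot.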 Particulars: anti-His Alexa647 antibody binding, higher = more signal.
For experiment [10], the system named is Human papillomavirus type 1a E7 protein (residues 1-88). The experiment can be described thus: HPV1a E7 small-molecule binders, primary screen, biochemical, small-molecule microarray, residues 1-88, 635 nm (AID 1129). Particulars: small-molecule microarray binding, fluorescence 635 nm; higher = more signal.
The target in experiment [11] is Focal adhesion kinase 1 (Homo sapiens) (UniProt Q05397). The experiment can be described thus: small-molecule microarray binders of FAK, primary screen, biochemical, 635/667 nm fluorescence, BSA, DTT (AID 1130).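 Note: composite of spot emission at 667 nm and signal to noise over triplicate slides.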 To be noted: PTK2 binding, 635 nm fluorescence, higher = more signal.
Focal adhesion kinase 1 (Homo sapiens), sequence (Q05397 whole entry, looked up): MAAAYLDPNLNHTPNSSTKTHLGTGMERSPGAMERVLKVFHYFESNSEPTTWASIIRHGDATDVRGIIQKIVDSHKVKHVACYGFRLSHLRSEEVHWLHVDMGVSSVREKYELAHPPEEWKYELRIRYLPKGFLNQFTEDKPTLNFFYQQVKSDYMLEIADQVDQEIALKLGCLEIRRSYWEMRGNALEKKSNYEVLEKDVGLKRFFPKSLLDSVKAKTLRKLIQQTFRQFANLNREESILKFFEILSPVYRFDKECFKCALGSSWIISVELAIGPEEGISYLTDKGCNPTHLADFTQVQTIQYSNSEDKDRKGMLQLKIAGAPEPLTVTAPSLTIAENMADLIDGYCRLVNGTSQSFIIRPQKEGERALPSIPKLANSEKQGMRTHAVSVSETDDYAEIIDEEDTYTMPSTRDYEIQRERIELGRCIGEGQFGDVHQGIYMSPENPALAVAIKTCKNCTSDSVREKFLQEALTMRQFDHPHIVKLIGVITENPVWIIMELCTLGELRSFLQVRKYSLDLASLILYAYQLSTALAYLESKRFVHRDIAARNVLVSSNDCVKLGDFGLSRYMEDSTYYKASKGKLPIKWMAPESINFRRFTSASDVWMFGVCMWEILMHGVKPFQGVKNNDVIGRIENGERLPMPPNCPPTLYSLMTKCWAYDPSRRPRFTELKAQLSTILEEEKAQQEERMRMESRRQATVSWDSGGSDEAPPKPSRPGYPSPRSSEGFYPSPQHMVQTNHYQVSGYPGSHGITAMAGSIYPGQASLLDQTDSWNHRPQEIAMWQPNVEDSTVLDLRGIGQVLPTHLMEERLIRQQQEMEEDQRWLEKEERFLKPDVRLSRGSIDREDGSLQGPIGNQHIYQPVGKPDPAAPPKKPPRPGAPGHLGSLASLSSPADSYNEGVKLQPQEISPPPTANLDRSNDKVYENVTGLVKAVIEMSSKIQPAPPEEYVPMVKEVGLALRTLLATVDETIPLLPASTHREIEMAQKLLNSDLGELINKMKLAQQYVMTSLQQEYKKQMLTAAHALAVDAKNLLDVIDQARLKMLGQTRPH
Experiment [12] has as its system Fibrinogen (Alexa647-labelled). The experiment can be described thus: fibrinogen binders on compound microarrays, profiling panel, artefact control for SMM control-protein annotation, biochemical, small-molecule microarray, 635/667 nm fluorescence (AID 1131).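 Note: z-score merges 667 nm fluorescence with per-spot signal-to-noise over triplicate slides.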 Particulars: fibrinogen-A647 binding fluorescence, higher = more signal.
Experiment [13] concerns the target Follistatin (Homo sapiens) (UniProt P19883). The experiment can be described thus: follistatin binders on small-molecule microarrays, primary screen, biochemical, small-molecule microarray, 635/667 nm fluorescence (AID 1132). Particulars: FST binding, 635 nm fluorescence, higher = more signal.
In experiment [14] the target is Fibroblast growth factor 2 (Homo sapiens) (UniProt P09038). The experiment can be described thus: FGF2 binders on small-molecule microarrays, primary screen, biochemical, small-molecule microarray, 635/667 nm fluorescence (AID 1133). Particulars: small-molecule microarray binding, FGF2, fluorescence 635/667; higher = more signal.
Fibroblast growth factor 2 (Homo sapiens), sequence (P09038 whole entry, looked up): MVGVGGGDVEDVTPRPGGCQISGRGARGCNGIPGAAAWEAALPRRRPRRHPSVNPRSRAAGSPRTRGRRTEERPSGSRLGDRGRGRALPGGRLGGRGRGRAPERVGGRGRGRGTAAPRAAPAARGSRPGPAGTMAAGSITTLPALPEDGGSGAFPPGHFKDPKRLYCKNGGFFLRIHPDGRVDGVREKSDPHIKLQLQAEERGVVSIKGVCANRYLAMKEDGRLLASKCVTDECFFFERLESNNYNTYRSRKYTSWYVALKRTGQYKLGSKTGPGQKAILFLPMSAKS
The nature of experiment [15]: mitochondrial membrane potential change in A549 cells, profiling panel, cell-based, JC-1 fluorescence, basal, 24 h, 100 nL (AID 1138).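 Note: A549 lung adenocarcinoma cells under basal conditions with no added stimulus; test concentration not given here.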 Particulars: higher = more signal.
For a further experiment, the system named is Lefty1. In words: Lefty1 binders on small-molecule microarrays, primary screen, biochemical, small-molecule microarray, 635/667 nm fluorescence (AID 1139). Particulars: small-molecule microarray binding, fluorescence 635/667; higher = more signal.
Experiment [16] relates to wheat germ agglutinin (Triticum aestivum), Alexa647-labelled. In words: wheat germ agglutinin binders on compound microarrays, profiling panel, artefact control for SMM control-protein annotation, biochemical, small-molecule microarray, 635/667 nm fluorescence (AID 1140).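 Note: score merges 667 nm feature emission with signal to noise over triplicate slides.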 Particulars: WGA-A647 binding, 635 nm fluorescence, higher = more signal.
Experiment [17] has as its target Luciferin 4-monooxygenase (Photinus pyralis) (UniProt P08659). The experiment can be described thus: firefly luciferase enzyme inhibitors, primary screen, biochemical, luminescence, purified enzyme, 2006 set (AID 1141).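 Note: cell-free assay with purified firefly luciferase at 100 ng per well in PBS; test concentration not given here.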 Particulars: SteadyGlo luminescence, 30 min, higher = more signal, called active from +8 up or from −8 down.

SMILES strings stand for the structures. Active and inactive are the calls of the source.

Concanavalin-A (Canavalia ensiformis), sequence (P02866 whole entry, looked up): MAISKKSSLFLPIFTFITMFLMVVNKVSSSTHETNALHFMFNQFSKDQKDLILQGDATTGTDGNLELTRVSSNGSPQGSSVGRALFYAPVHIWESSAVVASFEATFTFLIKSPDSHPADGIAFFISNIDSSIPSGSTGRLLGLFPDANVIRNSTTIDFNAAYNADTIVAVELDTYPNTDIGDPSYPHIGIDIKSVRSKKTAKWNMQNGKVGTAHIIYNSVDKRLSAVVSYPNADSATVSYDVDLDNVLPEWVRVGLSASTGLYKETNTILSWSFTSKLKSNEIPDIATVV
Luciferin 4-monooxygenase (Photinus pyralis), sequence (P08659 whole entry, looked up): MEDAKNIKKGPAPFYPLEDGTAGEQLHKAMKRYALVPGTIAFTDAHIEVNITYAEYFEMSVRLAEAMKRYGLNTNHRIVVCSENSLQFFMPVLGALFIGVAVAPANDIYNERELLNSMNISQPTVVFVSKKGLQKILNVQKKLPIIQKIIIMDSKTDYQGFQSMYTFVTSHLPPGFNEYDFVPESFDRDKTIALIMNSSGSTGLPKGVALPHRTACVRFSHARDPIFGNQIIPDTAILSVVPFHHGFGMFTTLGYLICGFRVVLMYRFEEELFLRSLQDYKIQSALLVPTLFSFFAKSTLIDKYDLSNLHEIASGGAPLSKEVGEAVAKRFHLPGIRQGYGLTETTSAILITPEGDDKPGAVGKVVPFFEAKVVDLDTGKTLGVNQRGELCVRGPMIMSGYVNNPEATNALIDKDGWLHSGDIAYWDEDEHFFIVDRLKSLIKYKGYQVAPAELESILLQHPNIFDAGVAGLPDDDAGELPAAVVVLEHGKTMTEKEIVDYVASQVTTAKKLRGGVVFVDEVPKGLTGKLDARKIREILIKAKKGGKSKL
Follistatin (Homo sapiens), sequence (P19883 whole entry, looked up): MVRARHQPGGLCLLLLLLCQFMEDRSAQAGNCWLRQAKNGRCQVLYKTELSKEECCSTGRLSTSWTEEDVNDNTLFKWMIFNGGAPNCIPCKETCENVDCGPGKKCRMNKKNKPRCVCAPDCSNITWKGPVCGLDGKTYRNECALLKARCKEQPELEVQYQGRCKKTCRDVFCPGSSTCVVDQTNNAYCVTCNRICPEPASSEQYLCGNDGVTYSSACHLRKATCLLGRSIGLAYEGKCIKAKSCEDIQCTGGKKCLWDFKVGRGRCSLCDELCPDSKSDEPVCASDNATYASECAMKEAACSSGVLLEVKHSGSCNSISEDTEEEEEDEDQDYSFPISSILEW
Albumin (Bos taurus), sequence (P02769 whole entry, looked up): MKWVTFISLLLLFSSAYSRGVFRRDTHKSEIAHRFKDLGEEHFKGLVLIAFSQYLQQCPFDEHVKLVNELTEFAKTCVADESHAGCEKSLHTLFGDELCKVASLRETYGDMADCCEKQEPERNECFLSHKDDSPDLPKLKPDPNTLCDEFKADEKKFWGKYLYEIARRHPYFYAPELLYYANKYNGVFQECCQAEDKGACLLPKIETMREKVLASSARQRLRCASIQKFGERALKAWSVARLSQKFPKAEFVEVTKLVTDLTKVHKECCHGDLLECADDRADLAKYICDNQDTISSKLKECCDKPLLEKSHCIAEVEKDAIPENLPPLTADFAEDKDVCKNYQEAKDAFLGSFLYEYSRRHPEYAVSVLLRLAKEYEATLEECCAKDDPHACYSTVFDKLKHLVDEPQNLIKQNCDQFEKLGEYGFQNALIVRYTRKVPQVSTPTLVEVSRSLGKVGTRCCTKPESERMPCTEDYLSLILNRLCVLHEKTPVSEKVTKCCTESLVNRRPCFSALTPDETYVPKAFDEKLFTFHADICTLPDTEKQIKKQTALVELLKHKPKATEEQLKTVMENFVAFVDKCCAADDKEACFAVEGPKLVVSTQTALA

`O=C1O[C@H](c2ccccc2)[C@H](c2ccccc2)N2[C@H]1[C@@H](C(=O)NC[C@H](O)c1ccccc1)[C@]1(C(=O)Nc3ccc(C#CCCO)cc31)[C@H]2c1ccc(OCCO)cc1`: the composite z-score is 0.834 with Albumin (Bos taurus); 0.0311 in [2]; -0.0666 in [3]; 0.627 in [4]; 1.7 in experiment [5]; -0.0479 in experiment [6]. Besides, the composite z-score is 1.29 with Sam68 (KHDRBS1); -0.327 in experiment [7]; 1.08 in experiment [8]; 1.32 in experiment [9]; 1.2 in [10]; 0.693 in experiment [11]. Further, the composite z-score was 0.738 in experiment [12]; 0.743 in experiment [13]; 0.134 in experiment [14]; 0.329 in the experiment with Lefty1; 1.01 in experiment [16]. Besides, the composite Z-score in [1] was 0.182 (inactive). Besides, the z-score was -0.552 in experiment [15] and -2.02 (inactive) in experiment [17].

As to `O=C1O[C@@H](c2ccccc2)[C@@H](c2ccccc2)N2[C@@H](c3ccc(O)cc3)[C@]3(C(=O)Nc4ccc(C#CC5=CCCCC5)cc43)[C@@H](C(=O)NC[C@H](O)c3ccccc3)[C@H]12`, the composite z-score was determined as 0.375 with Albumin (Bos taurus); 0.274 in experiment [2]; 0.0556 in experiment [3]; 0.401 in experiment [4]; 2.1 in [5]; 0.553 in experiment [6]. For the same molecule, the composite z-score with Sam68 (KHDRBS1) is 1.31; in experiment [7] it was 1.13; in experiment [8] it was 1.05; in experiment [9] it was 0.219; in experiment [10] it was 1.19; in experiment [11], 0.134. Besides, the composite z-score stood at 0.925 in experiment [12]; 1.45 in experiment [13]; 1.69 in experiment [14]; 0.907 in the experiment with Lefty1; 1 in experiment [16]. The composite Z-score in experiment [1] is 0.486 (inactive). Besides, the z-score in experiment [15] is -0.945; in experiment [17], -1.38 (inactive).

On to `C=CCN1C(=O)[C@@]2(O[C@@H](CCn3cc([C@H](O)c4ccccc4)nn3)[C@H]([Si](C)(C)c3ccc(OC)cc3)[C@H]2C)c2cc(N3CCC3=O)ccc21`, for which the composite z-score in the experiment with Albumin (Bos taurus) was 0.292; in [2] it was -0.132; in experiment [3] it was -0.189; in experiment [4], 0.489; in experiment [5] it was 0.901; in experiment [6] it was 0.249. The composite z-score was 0.636 in the experiment on Sam68 (KHDRBS1); 0.163 in [7]; 0.0967 in experiment [8]; 1.65 in [9]; 1.09 in experiment [10]; -0.082 in [11]. Besides, the composite z-score is -0.117 in experiment [12]; 0.345 in [13]; 0.0863 in [14]; -0.127 in the experiment with Lefty1; 0.552 in [16]. Also, the composite Z-score in experiment [1] is 0.346 (inactive). Also, the z-score in experiment [15] was 2.25; in [17] it was -1.21 (inactive).

As for `NCCCCCCNC(=O)[C@@H]1C[C@@H]2C(=O)N[C@@H](CCCCN)C(=O)N2[C@@H]1c1cccc(OCCO)c1`, the composite z-score in the experiment with Albumin (Bos taurus) is -0.907; in experiment [2], 0.645; in [3] it was 0.163; in experiment [4], 0.584; in experiment [5] it was -0.191; in experiment [6], 0.767. Also, the composite z-score with Sam68 (KHDRBS1) was 1.2; in experiment [7], 1.05; in [8] it was 0.718; in [9] it was 1.24; in [10], 1.12; in [11], 1.21. Besides, the composite z-score in experiment [12] was -0.0787; in [13], 0.877; in experiment [14], 0.485; in the experiment with Lefty1, 1.4; in [16] it was 0.641. Also, in experiment [1], the composite Z-score is 2.87 (inactive). Also, the z-score is 0.81 in experiment [15] and 0.507 (inactive) in [17].

Turning to `Cc1ccccc1C(O)C1C=CC2C(=O)N(C)C(=O)C2N1N(c1ccccc1)c1ccccc1` (stereo not given), the composite z-score with Albumin (Bos taurus) was 0.25; in experiment [2], 0.84; in experiment [3], 0.473; in [4] it was 0.833; in [5], -0.266; in [6], 0.307. The composite z-score in the experiment on Sam68 (KHDRBS1) is -1.29; in experiment [7] it was 0.682; in experiment [8] it was -0.752; in experiment [9] it was 1.13; in [10] it was -0.298; in experiment [11], -0.128. For the same molecule, the composite z-score in [12] was 0.354; in experiment [13], 0.799; in [14], -0.0234; in the experiment on Lefty1, -0.543; in [16] it was 0.641. Moreover, the composite Z-score in experiment [1] is 0.111 (inactive). The z-score in experiment [15] was 0.429; in experiment [17], -0.609 (inactive).

These data come from PubChem BioAssay.
